Assay outcomes: PubChem, several laboratories
Gli-Sufu block: blocks Gli-Sufu signaling in a luciferase reporter | Sufu-KO-LIGHT fibroblasts, Gli luciferase reporter luminescence | inhibition, % at 5 µM | actives 0.74% (n = 340,000);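 active means inhibition above about 55%, limit read from the data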;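 further: 0% = DMSO-treated cells and 100% = wells with medium but no cells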
Shn3 inh set2: reduces Shn3 3'UTR luciferase signal in osteoblasts. inhibition, % at 12.5 µM. Clone20 osteoblast Shn3 3'UTR firefly luciferase, 24 h. actives 0.52% (n = 360,000);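 active means mean inhibition of at least 75% with every replicate also reaching 75%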;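 further: 0% = median of neutral control wells and 100% = pilot-screen positive control compound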
Mdm2 MdmX PPI: disrupts the human Mdm2-MdmX interaction; actives 3% (n = 330,000); O15151+Q00987; inhibition, % at 8 µM; AID 485346; SaOS-2 split-luciferase Mdm2/MdmX complementation, luminescence;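 active means inhibition of at least 50% at 8 µM in the primary screen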
697 NFkB inh: lowers PMA/ionomycin-induced NF-kB signal in 697 B cells; 697 B-cell NF-kB luciferase reporter, 16 h; actives 0.33% (n = 330,000); AID 435022; inhibition, % at 4 µM; in the data active means inhibition above about 35%
Jurkat NFkB inh: inhibitors of the PMA/ionomycin-induced NF-kB reporter in Jurkat cells. PMA/ionomycin-induced NF-kB luciferase reporter, luminescence. inhibition, % at 4 µM. actives 0.53% (n = 330,000); in the data active means inhibition above about 50%
Mdm2 MdmX conf: human Mdm2/MdmX binding inhibition, confirmed; shares compounds with Mdm2 MdmX PPI; luminescent assay; inhibition, % at 8 µM; actives 55% (n = 10,000); in the data active means inhibition above about 40%
Full FLuc ctr: counter-screen for Mdm2/MdmX inhibitors: full-length luciferase; SaOS-2 full-length luciferase counterscreen, luminescence; actives 77% (n = 6,200); shares compounds with Mdm2 MdmX PPI; inhibition, % at 8 µM;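 active means mean inhibition at 8 µM reaching about 37%, which flags the compound as non-specific, limit read from the data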;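 further: p53-null SaOS-2 cells with luciferase driven by a doxycycline-inducible promoter; compound on cells about two nights before reading with doxycycline added after day one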
* = called active by the depositor; / = not tested or not shown. In the library only some 3.8% were active in any assay of this set; here they are far more common.

SMILES | Gli-Sufu block | Shn3 inh set2 | Mdm2 MdmX PPI | 697 NFkB inh | Jurkat NFkB inh | Mdm2 MdmX conf | Full FLuc ctr
COc1cc(C(=O)NCC2(N(C)C)CCCCC2)ccc1OCc1ccccc1 | 28 | 4 | 10 | -2 | -4 | / | /
CC(C)NC(=O)c1cc(-c2cccs2)nc2ccccc12 | -1 | -7 | 13 | 10 | -1 | / | /
COc1c(Br)cc([N+](=O)[O-])c(OC)c1C(=O)NC(=O)Nc1c(Cl)cccc1Cl | 4 | 13 | 9 | 18 | 11 | / | /
COc1ccc(NC(=O)NCCCCc2ccccc2)c(OC)c1 | -7 | 6 | 58* | -1 | 10 | 23 | /
COC(=O)C1=C(C(=O)OC)[C@@H]2N(C)c3ccc(OC)cc3[C@@]23C[C@@H](C(=O)OC)N(C(=O)c2ccc(Br)cc2)C3=N1 | 0 | 34 | 69* | 7 | 3 | -1 | /
Cn1c(N)c(C(=O)COC(=O)c2ccccc2C(=O)c2ccc(Cl)c([N+](=O)[O-])c2)c(=O)n(C)c1=O | -4 | 16 | 99* | 19 | -6 | 62* | 26
CCC(=O)NC(c1cccs1)c1cc([N+](=O)[O-])c2cccnc2c1OC (centres undefined) | / | -2 | / | / | / | / | /
Cc1cc(C(=O)N2CCC2(C)C(=O)NCCC#N)nn1C (centres undefined) | / | 22 | / | / | / | / | /
COc1ccc2c(c1)OC[C@H]1[C@H]2N2C(=O)c3ccccc3NC(=O)[C@@]2(C)[C@H]1c1ccccc1 | -9 | 18 | 50* | 6 | 9 | 36 | 54*
O=[N+]([O-])c1ccc(-[n+]2ccc3ccccc3c2)c([N+](=O)[O-])c1 | 16 | -66 | 100* | -44 | -10 | 56* | 5
CCCCCCCNC(=O)C1(CC2CC(c3ccccc3)=NO2)CCNCC1 (centres undefined) | 14 | -7 | 54* | 2 | 8 | 11 | /
O=C(Nc1nc(-c2ccc(-c3ccccc3)cc2)cs1)C1=COCCO1 | -5 | -17 | 65* | -16 | -8 | 57* | 41*
CC(=NNC(=S)Nc1ccc(C)cc1)c1ccccn1 | 25 | 72 | / | / | / | / | /
Cc1nn(CC(=O)NCCCN2CCC(Cc3ccccc3)CC2)c(=O)c2cc(-c3ccccc3)nn12 | -24 | -4 | 96* | -2 | 12 | 69* | 41*
Cc1cccc(CN2CCN(C(=O)CCl)CC2)c1 | -1 | 0 | 64* | 3 | -1 | 18 | /
Cc1cccc(CCN(C(=O)c2csnn2)C(C(=O)NC2CCCC2)c2ccco2)c1 (centres undefined) | -12 | 0 | 19 | 11 | -4 | / | /
COc1ccccc1OC(=O)c1cc2ccccc2oc1=O | -3 | 2 | 21 | -1 | 6 | / | /
COc1cc(CN2CCN(CCCc3ccccc3)CC2CCO)cc(OC)c1 (centres undefined) | 17 | -1 | -47 | -21 | -3 | / | /
Cc1nc(C(=O)NCc2ccccc2)sc1C1(C)CC(c2cccc([N+](=O)[O-])c2)=NO1 (centres undefined) | -1 | 22 | 64* | 9 | 3 | 12 | /
COc1cc(C(=O)Nc2ccc(Cl)c(C(F)(F)F)c2)cc(OC)c1OC | 30 | 6 | 30 | 20 | 9 | / | /
CCOc1ccccc1CNC(=O)C1CCCN(c2nnc(C)c3c(C)n(-c4ccccc4)nc23)C1 (centres undefined) | 44 | 58 | 90* | -42 | -4 | 41* | 34
CSCCC(NS(=O)(=O)c1ccc2c(c1)OCCO2)C(=O)N(C)Cc1ccc(C)cc1 (centres undefined) | 8 | 14 | -3 | -2 | 9 | / | /
CCN(CC)CCCN(Cc1cc2ccc(C)c(C)c2[nH]c1=O)C(=O)NC1CCCCC1 | 29 | 3 | 61* | -7 | -7 | 50* | 74*
CCOC(=O)CSc1nc(C)cc(C)c1C#N | -4 | 5 | 12 | 12 | -6 | / | /
Cc1ccc(C(C)C)cc1OCC(=O)Nc1nnc(C2CC2)s1 | 1 | 17 | 88* | -188 | -9 | 65* | 33
